Cycloheximide cs: counter-screen hit for Shiga toxin inhibitors, cycloheximide | cell reporter, cycloheximide protein synthesis inhibition counterscreen | max response, % | hit rate 12% among 300,000; in the data active = max response mostly above about 13%, no sharp cut-off; inactive = mostly below about 14%; note: read at 38.3 µM for the half of the compounds with a filed dose; 0% is about no effect
Pf growth 96h: P. falciparum growth inhibition at 96 hour, primary screen for plastid delayed-death inhibitors; P. falciparum luciferase reporter growth, 96 h; Potency, µM (titrated, usually from 28.7 µM), inactives show at the highest dose activity change, negative = inhibition, usual class: inhibitors; hit rate 6.9% among 320,000; note: potency is the fitted concentration of half-maximal effect; % is set by controls: 0 for no effect and ±100 for the full control effect
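P. falciparum expressing integrated firefly luciferase grown in erythrocytes (2% hematocrit, 0.05% parasitemia final) with compounds for 96 hours at 37 C, 5% CO2. Growth inhibition read as loss of luminescence after adding luciferase detection reagent.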
Pf growth 48h: inhibits P. falciparum growth in the first generation, 48 h. P. falciparum luciferase growth in erythrocytes, 48 h. Potency, µM (top dose mostly 28.7 µM), for inactives: at the top dose activity change, negative = inhibition, actives largely listed as inhibitors. hit rate 5.9% among 310,000. AID 504832; note: potency is the fitted concentration of half-maximal effect; % is set by controls: 0 for no effect and ±100 for the full control effect
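Compounds are pin-transferred into medium, infected erythrocytes (2% hematocrit, 0.1% parasitemia final) are added, and plates sit one parasite generation at 37 C in 5% CO2. Detection reagent is then added and luminescence measured.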
Shiga toxin inh: Shiga toxin inhibition; hit rate 9.2% among 290,000; Vero cells, Shiga toxin protein synthesis inhibition reporter; AID 2315; inhibition, % at 38.7 µM; in the data active = inhibition mostly above about 28%, no sharp cut-off; inactive = mostly below about 43%; note: 0% is about no effect
HCMV inh: human cytomegalovirus inhibition. HFF cells, HCMV-luciferase reporter, 72 h; stronger effect = lower value. activity change, negative = inhibition, % at 57.5 µM. hit rate 4.5% among 410,000; in the data active = activity change below about -60%; inconclusive = no clear call, values can overlap the other calls; inactive = above about -39%; note: % is set by controls: 0 for no effect and ±100 for the full control effect
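Steps: HFFs plated, 16 h 37C; compounds added; HCMV-luciferase added to MOI 1 PFU/cell; 72 h 37C; OneGlo reagent, 5 min room temperature; luminescence read, normalized to controls.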
Numbers without * were called inactive; ? = inconclusive; . = no result given; + = active, no number. Shown are actives, neighbours in structure and some others; about 20% of the full set was active somewhere. Unless noted, calls come from the whole dose curve; as a rule, active = well fitted inhibition curve with a large enough effect; inconclusive = small, poorly fitted or top-dose-only effect, or another doubt; inactive = no such curve, though single readings can be large or run the other way.

SMILES | Cycloheximide cs | Pf growth 96h | Pf growth 48h | Shiga toxin inh | HCMV inh
O=C(O)c1ccccc1C(=O)NNc1cccc(Cl)n1 | 49* | 116% | 161% | 98* | 11
COc1ccc(C2=Nn3c(nnc3-c3ccccc3F)SC2)cc1OCC1CC1 | . | . | . | . | -98*
O=C(Nc1ccc(F)cc1)Nc1ccc(N2CCCC2)c(S(=O)(=O)Nc2ccccc2Cl)c1 | 11 | 4.7µM* | 9.3µM* | 26 | -100*
CCN(CC)C(=O)C1=C(C)N(Cc2ccccc2)C(=O)C(CC(=O)NCCCCc2ccccc2)C1 (centres undefined) | . | . | . | . | -16
CCCc1c(C(=O)N2CCN(c3ccccc3OC)CC2)cnn1-c1ccccc1 | 0 | -15% | -22% | 20 | -1
CCn1cc(C(=O)Nc2sc(C)c(C)c2C(=O)OC)cn1 | 9 | 28% | 14% | 25* | 110
COc1ccc(/C=N/Nc2nc(C)cc(=O)[nH]2)cc1OC | -2 | ? | ? | -5 | 35
COc1cc(OC)c(C2=Nc3ccc(Br)cc3C(c3ccccc3)N2CC(=O)NN)cc1OC (centres undefined) | 4 | ? | ? | -6 | -68*
O=C(NCCCN1CCCC1=O)c1ccc([N+](=O)[O-])s1 | . | ? | 10µM* | . | 3
CC1CC(C)CN(C(=O)c2nn(C)c3c2CSc2ccccc2-3)C1 (centres undefined) | 0 | 5.9µM* | ? | 5 | -13
O=C1CC2(CCCCC2)Oc2ccccc21 | . | . | . | . | -6
OCCNC(=S)NCCc1ccccc1 | 6 | 86% | 16% | 19 | ?
Cc1ccccc1C(=O)NCCCCc1ccccc1 | 9 | -11% | 2% | 27 | 21
COc1ccc(Nc2ncnc3onc(-c4ccc(Cl)cc4)c23)cc1Cl | . | . | . | . | -25
COCCN(C(=O)CCc1nnc(Cc2c[nH]c3ccccc23)o1)C(C)C | 3 | ? | 2% | 11 | 73
Nc1nncn1C(=O)CCCOc1ccccc1 | -3 | 107% | 38% | -14 | 34
CCCCN=CC1=C(O)CC(c2ccccc2)CC1=O (centres undefined) | -1 | 43% | -15% | 7 | -62*
Cc1cc(=O)n2c(C(=O)Nc3ccc(C)c(Cl)c3)c(C(=O)Nc3ccccc3)sc2n1 | . | . | . | . | -15
C/C(Cn1nnc([N+](=O)[O-])n1)=N\NC(=O)c1ccc(O)cc1O | 69* | ? | -3% | 72* | 7
CCC1CCCCN1C(=O)Cn1c(=O)n(-c2ccccc2C(F)(F)F)c(=O)c2c(C)c(C(=O)N(C)C)sc21 (centres undefined) | . | . | . | . | 8
CC(=O)Nc1nnc(-c2ccco2)o1 | 2 | 16% | -8% | 16 | -20
COc1cc(NC(=O)c2ccc(-c3nc(COc4ccccc4)c(C)o3)cc2)cc(OC)c1 | . | . | . | . | -78*
Cc1ccc([N+](=O)[O-])c(OCCCN2C(=O)NC(C)(C)C2=O)c1 | 19* | -5% | 11% | 57 | 24
Cc1cccc2c(=O)cc(CSc3ccccc3NC(=O)C(C)(C)C)[nH]c12 | . | . | . | . | 40
Cc1ccc(NC2(c3nnnn3-c3c(C)cccc3C)CCCCC2)cc1 | -1 | ? | 13µM* | -14 | -74*
SMILES | Cycloheximide cs | Pf growth 96h | Pf growth 48h | Shiga toxin inh | HCMV inh
CC(=O)Nc1ccc(N/C=C(\C=O)c2nc3ccccc3o2)cc1 | 14 | ? | 58% | -11 | 41
COc1ccc2oc(-c3ccco3)cc(=O)c2c1 | 50* | ? | 228% | 68* | 37
COc1cc(C(=O)NCCCN2CCCC2=O)ccc1OCc1ccc(Cl)cc1Cl | . | ? | 10µM* | . | -27
Cc1ccc(/C=N/n2cc(-c3ccccc3)[nH]c2=S)s1 | 39* | ? | ? | 108* | ?
O=C(Nc1nc2c(s1)CCCC2)c1ccc(Br)o1 | 23* | 46% | 107% | 73* | 70
CCC1CN(C(=O)N2CCC(C(=O)NCc3cccc(F)c3)CC2)c2ccccc2O1 (centres undefined) | -10 | 9.3µM* | ? | -6 | -8
CCOC(=O)C1=C(C)N=C2SC(C(=O)OC)=CC(=O)N2C1c1ccc(F)cc1 (centres undefined) | -4 | ? | ? | 15 | 12
CC(NC(=O)CN1CCN(C(=O)c2cccs2)CC1)c1ccc(F)cc1F (centres undefined) | . | . | . | . | 0

Assay outcomes (PubChem BioAssay)
